The target in assay [1] is Lysosomal acid glucosylceramidase (Homo sapiens) (UniProt P04062). Description: Glucocerebrosidase-p2 (AID 348; in the data active = potency below about 10 µM; note: potency is the fitted concentration of half-maximal effect). The settings on record: purified GBA, blue fluorogenic substrate, 40 min. The method in brief: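 Compounds titrated from 0.6 nM upwards against 0.2 nM enzyme in pH 5.9 citric acid/KH2PO4, taurocholate, tween-20; blue fluorogenic substrate 80 uM, 40 min room temperature, stopped and read Ex 365/Em 440 for AC50.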
Sequence of Lysosomal acid glucosylceramidase (Homo sapiens) (P04062 whole entry, looked up): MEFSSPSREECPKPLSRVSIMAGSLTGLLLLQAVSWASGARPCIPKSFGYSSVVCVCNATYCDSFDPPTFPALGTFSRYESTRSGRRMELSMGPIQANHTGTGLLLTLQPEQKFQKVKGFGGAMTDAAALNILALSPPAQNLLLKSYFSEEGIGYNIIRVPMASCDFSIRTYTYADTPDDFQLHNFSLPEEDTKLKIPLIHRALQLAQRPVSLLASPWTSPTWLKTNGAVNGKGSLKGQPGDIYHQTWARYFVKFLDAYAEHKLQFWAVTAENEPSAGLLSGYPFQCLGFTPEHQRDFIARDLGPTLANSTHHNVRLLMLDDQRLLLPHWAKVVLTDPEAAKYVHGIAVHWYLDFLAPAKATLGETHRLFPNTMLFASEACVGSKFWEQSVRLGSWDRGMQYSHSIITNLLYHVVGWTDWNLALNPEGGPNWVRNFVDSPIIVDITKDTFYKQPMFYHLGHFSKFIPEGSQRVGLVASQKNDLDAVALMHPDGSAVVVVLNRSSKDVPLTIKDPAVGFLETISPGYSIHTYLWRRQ

Assay [2] can be described thus: AP1 Signaling Pathway (AID 357).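 Note: ME-180 reporter cells stimulated with EGF at its EC50 level; % is set by controls: 0 for no effect and ±100 for the full control effect.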 The settings on record: ME-180 AP-1-bla reporter, EGF-induced, beta-lactamase ratio, 5 h; at 7.69 µM (top of the series) unless noted. The method in brief: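 AP-1-bla ME-180 cells, Opti-MEM + 0.5% dialyzed FBS, plated overnight 37 °C. Cpd titration + EC50 EGF, 5 h 37 °C. CCF4 2.5 h RT; ex 405, em 460/530 ratio → %activity, AC50.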

Assay [3] concerns the target Cytochrome P450 1A2 (Homo sapiens) (UniProt P05177). The assay is described as follows: p450-cyp1a2 (AID 410; calls by dose curve; note: potency is the fitted concentration of half-maximal effect;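 for activity change, negative = inhibition: -100% = full effect of reference inhibitor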). The settings on record: recombinant CYP1A2, luciferin-ME demethylation, luminescence; series mostly up to 11.4 µM. The method in brief: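 Inhibition was calculated relative to 57 uM furafylline (full inhibition). The reaction used human CYP1A2 at 20nM with Luciferin-ME at its Km, 100uM, driven by an NADPH-regenerating system for 60 min at room temperature.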

Assay [4] can be described thus: NFAT Signaling Pathway (AID 444).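 Note: carbachol stimulus at about its EC50 of 1 µM final; % is set by controls: 0 for no effect and ±100 for the full control effect.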 The following applies: Jurkat NFAT-bla M1, carbachol, beta-lactamase ratio, 5 h; at 7.69 µM (top of the series) unless noted. The method in brief:
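Read-out: CCF4 FRET ratio (460 nm/530 nm) after 1 h RT dye loading, used for %activity and AC50 from titration series. Cells: Jurkat NFAT-β-lactamase/M1 line, treated with compound plus 1 uM carbachol for 5 h, 37 °C.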

The nature of assay [5]: Stat Signaling Pathway (AID 446).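 Note: ME-180 cervical cancer cells given 40 pM IL-6 alongside compound; SIE-controlled beta-lactamase reporter measured as 460/530 nm FRET emission ratio; % is set by controls: 0 for no effect and ±100 for the full control effect.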 The settings on record: ME-180 SIE beta-lactamase reporter, IL-6 stimulated, 5 h; at 7.69 µM (top of the series) unless noted. The method in brief: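 ME-180 SIE-bla cells; overnight plating; cpd + IL-6 40 pM, 5 h, 37 C; LiveBLAzer 2.5 h RT; 460/530 nm emission ratio. Normalized to 300 pM IL-6 and 125 nM JAK inhibitor controls.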
The target of assay [6] is Glucocorticoid receptor (Homo sapiens) (UniProt P04150). Description: GR-GFP Redistribution (AID 450;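 active = compounds whose dose series gives a full or clear partial fitted curve of increased nuclear translocation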; note: potency is the fitted concentration of half-maximal effect). The settings on record: U2OS GR-GFP nuclear translocation, laser cytometry, 2 h.
Sequence of Glucocorticoid receptor (Homo sapiens) (P04150 whole entry, looked up, the tested form may be a part): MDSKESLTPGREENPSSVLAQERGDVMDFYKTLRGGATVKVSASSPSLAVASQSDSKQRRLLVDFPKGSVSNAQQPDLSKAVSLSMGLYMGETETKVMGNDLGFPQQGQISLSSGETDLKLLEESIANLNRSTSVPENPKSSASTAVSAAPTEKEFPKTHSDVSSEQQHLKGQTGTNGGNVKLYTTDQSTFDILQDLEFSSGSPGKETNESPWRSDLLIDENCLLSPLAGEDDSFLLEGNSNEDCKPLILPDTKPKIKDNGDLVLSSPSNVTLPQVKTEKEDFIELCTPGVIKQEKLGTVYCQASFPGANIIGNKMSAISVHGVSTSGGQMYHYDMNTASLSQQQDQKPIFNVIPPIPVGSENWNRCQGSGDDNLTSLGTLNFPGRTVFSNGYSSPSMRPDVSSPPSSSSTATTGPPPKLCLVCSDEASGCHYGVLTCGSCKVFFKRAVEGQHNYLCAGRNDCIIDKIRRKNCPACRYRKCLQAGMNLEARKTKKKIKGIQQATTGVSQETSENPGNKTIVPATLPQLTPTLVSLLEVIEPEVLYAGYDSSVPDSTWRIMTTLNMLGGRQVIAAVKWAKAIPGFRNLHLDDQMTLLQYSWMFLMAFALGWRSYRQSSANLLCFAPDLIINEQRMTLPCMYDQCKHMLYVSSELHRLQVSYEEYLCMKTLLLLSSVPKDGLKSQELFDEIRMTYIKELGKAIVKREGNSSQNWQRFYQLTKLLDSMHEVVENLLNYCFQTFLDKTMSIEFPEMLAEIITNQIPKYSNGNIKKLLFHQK
Assay [7] shares this target. The assay is described as follows: GR-EFC Redistribution (AID 451; calls by dose curve; note: potency is the fitted concentration of half-maximal effect). The settings on record: CHO-K1 GR-EFC translocation, beta-gal luminescence, 2 h. The method in brief: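 Translocation of GR-ED fusion to nuclear EA restores b-gal, read by luminescence after 1 h room-temperature detection. Engineered CHO-K1 biosensor cells, 1,000/well, exposed 2 h at 37 C to titrations up to 46 uM final.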

For assay [8], the target named is Mitogen-activated protein kinase 10 (Mus musculus) (UniProt Q61831). Description: JNK3 AlphaScreen Assay (AID 530).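 Note: kinase came from lysate of stimulated human HepG2 cells; signal reports phosphorylation of biotinylated GST-cJun 1-79 at Ser73 with 10 µM ATP; % is set by controls: 0 for no effect and ±100 for the full control effect.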 The following applies: JNK3 lysate, c-Jun phosphorylation; series mostly up to 11.4 µM. In a few lines: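 Room-temperature AlphaScreen kinase assay; pre-activated HepG2 lysate as JNK3 source, biotin-GST-cJun(1-79) substrate, 10 uM ATP, compound 15 min preincubation.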
In general terms: Alpha assays give light when donor and acceptor beads are brought close together.

Assay [9] concerns the target 3',5'-cyclic-AMP phosphodiesterase 4B (Homo sapiens) (UniProt Q07343). Description: qHTS Assay for Inhibitors of PDE-IV (AID 607; active = well fitted activation curve with a large enough effect in the main read-out, with a control signal flat, not every such curve was filed as active; note: % of control where 0% means no effect). The following applies: HEK293 ACTOne CNG channel cells, membrane potential fluorescence; series mostly up to 22.9 µM. The method in brief: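 ACTOne HEK293 cells carry a modified cAMP-gated CNG channel and express endogenous PDE4; plated 1000 cells/well, compounds up to 22.9 uM final. Membrane-potential dye fluorescence (ex 535/em 590) was read; parental cells received 10 uM forskolin + 100 uM RO 20-1724.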
In general terms: qHTS replaces the single test concentration by a dilution series.

Values without a mark were called inactive. Inconclusive results are not listed. The source made the active and inactive calls. Unless noted, calls come from the whole dose curve; as a rule, active = well fitted curve in either direction with a large enough effect (not every such curve was filed as active); inconclusive = small, poorly fitted or top-dose-only effect, or another doubt; inactive = flat fitted curve, though single readings scatter.

Sequence of Cytochrome P450 1A2 (Homo sapiens) (P05177 whole entry, looked up): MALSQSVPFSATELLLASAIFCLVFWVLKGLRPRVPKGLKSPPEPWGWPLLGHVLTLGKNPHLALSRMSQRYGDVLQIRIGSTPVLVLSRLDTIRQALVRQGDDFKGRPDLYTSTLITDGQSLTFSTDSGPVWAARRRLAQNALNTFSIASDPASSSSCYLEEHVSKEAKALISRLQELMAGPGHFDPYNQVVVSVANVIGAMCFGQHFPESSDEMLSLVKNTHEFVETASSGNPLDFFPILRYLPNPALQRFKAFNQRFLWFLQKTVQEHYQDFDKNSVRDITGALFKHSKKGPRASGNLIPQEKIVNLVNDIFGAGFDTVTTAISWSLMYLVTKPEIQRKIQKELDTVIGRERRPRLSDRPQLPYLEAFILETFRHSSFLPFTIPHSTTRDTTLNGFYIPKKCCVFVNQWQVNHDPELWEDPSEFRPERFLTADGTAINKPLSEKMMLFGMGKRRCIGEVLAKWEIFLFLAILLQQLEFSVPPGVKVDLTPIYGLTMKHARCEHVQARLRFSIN
Sequence of 3',5'-cyclic-AMP phosphodiesterase 4B (Homo sapiens) (Q07343 whole entry, looked up): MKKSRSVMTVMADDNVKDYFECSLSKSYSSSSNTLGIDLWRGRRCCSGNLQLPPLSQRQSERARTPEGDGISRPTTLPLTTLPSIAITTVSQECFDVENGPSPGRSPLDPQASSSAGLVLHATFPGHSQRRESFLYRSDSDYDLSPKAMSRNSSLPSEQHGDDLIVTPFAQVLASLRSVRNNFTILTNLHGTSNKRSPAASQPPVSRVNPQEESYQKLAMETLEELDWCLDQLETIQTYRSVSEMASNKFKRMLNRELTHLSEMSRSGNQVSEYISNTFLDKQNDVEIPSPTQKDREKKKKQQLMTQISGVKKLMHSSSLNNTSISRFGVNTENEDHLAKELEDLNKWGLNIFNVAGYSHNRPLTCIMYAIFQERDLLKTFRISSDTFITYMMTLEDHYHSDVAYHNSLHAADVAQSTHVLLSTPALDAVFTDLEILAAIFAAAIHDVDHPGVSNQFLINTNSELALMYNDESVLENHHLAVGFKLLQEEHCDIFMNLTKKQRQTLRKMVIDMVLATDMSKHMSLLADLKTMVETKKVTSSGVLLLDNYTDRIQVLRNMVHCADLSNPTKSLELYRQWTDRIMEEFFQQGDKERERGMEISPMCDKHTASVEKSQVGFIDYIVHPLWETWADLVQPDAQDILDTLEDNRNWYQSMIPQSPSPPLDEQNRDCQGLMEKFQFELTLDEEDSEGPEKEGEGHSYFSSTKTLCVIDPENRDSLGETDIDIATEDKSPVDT

Take `CC1(C)[C@@H]2CC[C@]1(C)[C@@H](OC(=O)/C=C\c1ccccc1)C2`: the Potency in [1] is above 11.4 µM; in [6], above 46 µM; in [7] it was above 9.22 µM. Moreover, the activity change, negative = inhibition in [2] was 5.51%; in [3], -3.4% [at 2.29 µM]; in assay [4], -17.9%. For the same molecule, in assay [5], the activity, negative = inhibition is 21.7%. Further, the Potency entry in assay [8] and in assay [9] was “inactive” each time.
As for `Oc1c(CN2CCOCC2)ccc(CN2CCOCC2)c1O`, the Potency in [1] is above 11.4 µM; in assay [6], above 46 µM; in [7], above 9.22 µM. The results for the activity change, negative = inhibition in assay [2], in assay [3] and in [4] were -1.19%, -11.9% [at 2.29 µM] and 13%, respectively. For the same molecule, the activity, negative = inhibition in [5] is -3.77%. Further, the Potency result in [8] and in assay [9] was “inactive” throughout.
With `CN(C)CC(CN(C)C)c1ccccn1`, the Potency was above 11.4 µM in assay [1], above 46 µM in [6] and above 9.22 µM in [7]. Moreover, the activity change, negative = inhibition in [2] is 3.76%; in [4] it was 10.8%. Moreover, the Potency result in assay [3], in assay [8] and in [9] was “inactive” throughout. The activity, negative = inhibition in [5] was 1.27%.
On to `C[C@@](O)(CNS(=O)(=O)c1ccccc1)c1ccccc1`, for which the Potency in assay [1] is above 11.4 µM; in [6], above 46 µM; in [7], above 9.22 µM. In addition, the activity change, negative = inhibition in assay [2] is 0.078%; in assay [4], 3.96%. The Potency result in assay [3], in assay [8] and in [9] was “inactive” each time. The activity, negative = inhibition in assay [5] is -0.864%.
Regarding `Nc1c(OCC(=O)O)ccc2cc(S(=O)(=O)O)ccc12`, the values for the Potency in [1], in assay [6] and in [7] were above 11.4 µM, above 46 µM and above 9.22 µM, respectively. For the same molecule, the activity change, negative = inhibition in assay [2] was 3.51%; in assay [4], -3.75%. The Potency result in assay [3], in assay [8] and in assay [9] was “inactive” in each case. In addition, the activity, negative = inhibition in assay [5] is -10.7%.
As for `NC(N)=Nc1ccc(-c2ccc(N=C(N)N)cc2)cc1`, the Potency is above 11.4 µM in assay [1], above 46 µM in [6] and above 9.22 µM in [7]. Also, the activity change, negative = inhibition was 1.56% in assay [2] and 4.39% in assay [4]. Moreover, the Potency entry in assay [3], in assay [8] and in [9] was “inactive” in each case. For the same molecule, the activity, negative = inhibition in assay [5] was 0.358%.
Regarding `O=C1COC(c2ccccc2O)=NN1CCCN1CCCC1`, the Potency in assay [1] was above 11.4 µM; in assay [6] it was above 46 µM; in [7], above 9.22 µM. Also, the figures for the activity change, negative = inhibition in [2] and in assay [4] were 5.73% and -11.6%, respectively. The Potency entry in assay [3], in [8] and in assay [9] was “inactive” each time. The activity, negative = inhibition in assay [5] was 5.21%.
In the case of `O=C1c2cc([N+](=O)[O-])ccc2-c2ccc3c4ccc5c6c(ccc(c7ccc1c2c73)c64)C(=O)c1cc([N+](=O)[O-])ccc1-5`, the Potency was above 11.4 µM in assay [1], 794 nM (active) in [3], above 46 µM in assay [6] and above 9.22 µM in assay [7]. Further, the figures for the activity change, negative = inhibition in [2] and in assay [4] were 0.115% and 21.7%, respectively. For the same molecule, the activity, negative = inhibition in assay [5] is 9.03%. Moreover, the Potency entry in assay [8] and in assay [9] was “inactive” each time.
Take `CC(C)(CO[C@H]1C[C@H]2CC[C@@]1(C)C2(C)C)[N+](=O)[O-]`: the figures for the Potency in assay [1], in assay [6] and in [7] were above 11.4 µM, above 46 µM and above 9.22 µM, respectively. For the same molecule, the activity change, negative = inhibition in [2] is -1.64%; in [4] it was 7.34%. The Potency result in assay [3], in assay [8] and in assay [9] was “inactive” in each case. In addition, in [5], the activity, negative = inhibition was -3.85%.
Regarding `C=CCSc1nc2ccccc2c(=O)n1Cc1ccco1`, the Potency in assay [1] was above 11.4 µM; in [3], 25.1 nM (active); in assay [6] it was above 46 µM; in assay [7], above 9.22 µM. For the same molecule, the activity change, negative = inhibition in assay [2] was -0.523%; in [4] it was 2.6%. Also, the activity, negative = inhibition in assay [5] was -8.01%. Further, the Potency entry in assay [8] and in [9] was “inactive” each time.
Turning to `NCCNC(=S)S`, the Potency in [1] is 9.83 µM (active); in assay [6] it was above 46 µM; in assay [7], above 9.22 µM. Besides, the figures for the activity change, negative = inhibition in assay [2], in assay [3] and in [4] were 3.85%, -13.2% [at 2.29 µM] and -0.808%, respectively. In addition, in assay [5], the activity, negative = inhibition was -0.434%. Moreover, in [8], the Potency result is “inactive”.

For the origin of these results see PubChem BioAssay (NCATS).
